Measurements taken from PubChem BioAssay (NCI).
The panel holds about 83,000 compounds, 20% with a hit somewhere; the sample as a whole holds those more often.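 Results are percent growth after 48 hours of single-concentration exposure. 100 means growth as in untreated cells, lower positive values show inhibition; negative values down to -100 show cell death.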 A number with no mark means an inactive call. Activity calls are given as the source filed them. The calls were made as follows: active = growth percent below 10; inactive = the rest.

How the values were obtained:
Assay in all cases: NCI-60 one-dose screen, 48 h (100 = growth as untreated, 0 = no growth, -100 = all killed)
[1] = tested on: DU-145 prostate; conditions: 10 µM unless noted
[2] = tested on: K-562 leukemia; conditions: 10 µM unless noted
[3] = tested on: MALME-3M melanoma; conditions: 10 µM unless noted
[4] = tested on: MDA-MB-231 breast; conditions: 10 µM unless noted
[5] = tested on: RXF 393 renal; conditions: 10 µM unless noted
[6] = tested on: SF-268 CNS; conditions: 10 µM unless noted
[7] = tested on: SF-295 CNS; conditions: 10 µM unless noted
[8] = tested on: SF-539 CNS; conditions: 10 µM unless noted
[9] = tested on: UACC-257 melanoma; conditions: 10 µM unless noted
[10] = tested on: M14 melanoma; conditions: 10 µM unless noted
[11] = tested on: HCT-15 colon; conditions: 10 µM unless noted
[12] = tested on: SNB-75 CNS; conditions: 10 µM unless noted
[13] = tested on: SNB-19 CNS; conditions: 10 µM unless noted
[14] = tested on: U251 CNS; conditions: 10 µM unless noted
[15] = tested on: SK-MEL-5 melanoma; conditions: 10 µM unless noted
[16] = tested on: UACC-62 melanoma; conditions: 10 µM unless noted
[17] = tested on: LOX IMVI melanoma; conditions: 10 µM
[18] = tested on: SK-MEL-28 melanoma; conditions: 10 µM unless noted
[19] = tested on: PC-3 prostate; conditions: 10 µM unless noted
[20] = tested on: HT29 colon; conditions: 10 µM unless noted

SMILES	growth [1]	growth [2]	growth [3]	growth [4]	growth [5]	growth [6]	growth [7]	growth [8]	growth [9]	growth [10]	growth [11]	growth [12]	growth [13]	growth [14]	growth [15]	growth [16]	growth [17]	growth [18]	growth [19]	growth [20]
Oc1ccc(N=Cc2ccc(OCc3ccccc3)cc2)cc1	108%	120%	93.5%	92.5%	99.2%	103%	92%	105%	118%	104%	96.6%	92.1%	91.3%	102%	92.2%	88.6%	100%	106%	–	–
O=C(O)c1ccccc1Cc1ccc2c(c1)CCCC2	118%	106%	108%	95%	105%	99.5%	116%	110%	100%	110%	104%	87.2%	102%	111%	–	96.4%	109%	108%	103%	–
CN1CCN(C(=S)S)CC1	102%	73.5%	143%	106%	130%	102%	127%	104%	105%	105%	100%	105%	–	102%	111%	101%	87.9%	115%	98.4%	–
CCN(Cc1ccc(Cl)c(Cl)c1)c1ccc2nc(N)nc(N)c2c1C	-85.5% (active)	-83.9% (active)	-84% (active)	-84.9% (active)	-80.1% (active)	-70.1% (active)	-62.8% (active)	-97.8% (active)	-77.7% (active)	-70.1% (active)	-82.1% (active)	-94.7% (active)	-97.4% (active)	-92% (active)	-98.2% (active)	-86.1% (active)	-87.5% (active)	-95.4% (active)	-62.2% (active)	–
Oc1cccnc1CN1CCCC1	113%	99.5%	107%	105%	116%	104%	113%	102%	98.3%	112%	95.3%	96.1%	–	94.8%	99.8%	102%	96.6%	107%	89.7%	–
CCN(CC)CCOC(=O)Nc1c(C(C)C)cccc1C(C)C	116%	99%	98.2%	104%	107%	106%	102%	96.6%	97.5%	107%	106%	110%	99.6%	107%	95.7%	93.3%	–	111%	–	–
S=c1nc(-c2ccccn2)c(-c2ccccn2)n[nH]1	103%	105%	89.6%	118%	118%	102%	–	111%	107%	98.3%	100%	107%	112%	102%	108%	116%	95.9%	114%	97.7%	103%
Nc1ccc2c(c1)Cc1cc(N)c(N)cc1-2	108%	97.3%	95.8%	84%	97.3%	104%	106%	109%	81%	–	108%	96%	95.6%	–	93.4%	94%	97%	107%	96.3%	95.9%
CC1(C)OC2C(CO)OC(n3ccc(=O)[nH]c3=O)C2O1 (centres undefined)	112%	110%	85.2%	92.9%	113%	102%	104%	–	75.7%	105%	102%	106%	100%	87.6%	97.9%	93.9%	101%	108%	90.2%	94.3%
ON1CCCC1	113%	90.7%	106%	114%	107%	106%	–	108%	102%	104%	101%	83.2%	103%	100%	109%	105%	94.8%	106%	101%	95.3%
CSc1cnc2ccccc2n1	115%	106%	88.7%	95.7%	111%	105%	97.9%	–	91.3%	97.3%	104%	107%	99.5%	94.1%	105%	97.1%	96.4%	110%	89.6%	83.2%
O=Cc1ccc(F)cc1	109%	127%	85.1%	97.1%	86.9%	109%	–	101%	106%	106%	93.4%	90.3%	103%	101%	99.8%	102%	101%	102%	101%	103%
CCCCN(C=S)CCCC	112%	113%	101%	104%	101%	105%	99.1%	–	99.6%	94.8%	98.1%	87.4%	94.3%	90.3%	101%	96.4%	106%	96.2%	91.5%	102%
C=C1SC(=Nc2c(C)cccc2C)N(c2nc(Cl)nc(Cl)n2)C12CCCCC2	108%	95.2%	90.3%	115%	106%	107%	–	116%	94.6%	97.9%	109%	96.7%	108%	102%	84.2%	105%	104%	104%	99.3%	108%
COC(c1ccc2c(c1)OCO2)C(C)Br (centres undefined)	109%	87.3%	98.3%	94.8%	99.9%	107%	101%	92.5%	–	97.1%	103%	76.6%	101%	96.9%	104%	94.6%	92.3%	103%	69.3%	–
O=C(Nc1ccc([N+](=O)[O-])cc1)C(=O)Nc1ccc([N+](=O)[O-])cc1	110%	106%	105%	98.1%	109%	100%	102%	–	77.7%	104%	101%	116%	99.6%	81.2%	100%	97%	94.9%	115%	90.5%	91.5%
CSCCC(NC(=O)C(Cl)Cl)C(=O)O (centres undefined)	108%	97.8%	114%	99.3%	97.1%	99.1%	98.1%	96.1%	–	93.8%	102%	85.6%	107%	90.9%	99.8%	95.8%	98.4%	97%	89%	–
Oc1ccc(CCC2CCNc3ccccc32)cc1 (centres undefined)	93.4%	69.7%	98.8%	86.2%	81.5%	83.1%	75.2%	75.7%	–	89.4%	83.2%	76.6%	87.2%	71.5%	58%	72%	81.1%	94.4%	60.7%	93.7%

SMILES	growth [1]	growth [2]	growth [3]	growth [4]	growth [5]	growth [6]	growth [7]	growth [8]	growth [9]	growth [10]	growth [11]	growth [12]	growth [13]	growth [14]	growth [15]	growth [16]	growth [17]	growth [18]	growth [19]	growth [20]
CC1=CC(=Nc2ccc(N(C)C)cc2)C=C(C)C1=O	101%	75.1%	92.6%	64%	65.1%	88.6%	97.3%	–	77.5%	91.9%	85.7%	75.8%	106%	92.7%	74%	37.7%	46.4%	96.8%	69.9%	98.6%
CSc1nsc(N)n1	115%	113%	93.5%	95.9%	108%	104%	101%	–	99.9%	97.6%	95.5%	87.4%	96%	94.9%	101%	93.1%	98.2%	106%	93.6%	95.1%
CCOC(=O)C(=O)CC(=O)c1ccccc1	102%	118%	100%	92.9%	103%	96.7%	104%	100%	101%	–	102%	91.7%	100%	93.3%	95%	93.3%	98.6%	106%	–	103%
O=C(c1ccccc1O)N1CCCC1	115%	89.1%	104%	105%	106%	106%	96.6%	–	80.2%	96.4%	99.2%	88%	–	89.8%	105%	100%	99.7%	98.5%	–	93%
O=C(NC(=S)N1CC=CCC1)c1ccccc1	129%	111%	100%	104%	128%	108%	111%	–	105%	95.8%	102%	111%	105%	104%	104%	107%	107%	115%	98.5%	100%
NC(=S)N/N=C/c1ccc(OC(=O)COc2ccc(Cl)cc2)cn1	29.3%	44.1%	45.5%	66.6%	67%	27.8%	99.2%	–	78.1%	17.9%	70.6%	44.9%	72.9%	32.6%	30.7%	8.53% (active)	23.8%	76.5%	64.3%	79.3%
COC(=O)c1ccccc1C(=O)c1c(C)cc(C)cc1C	104%	96.7%	99.1%	97.4%	111%	102%	102%	–	99.6%	108%	101%	96.5%	103%	91.2%	101%	92.5%	102%	94.9%	90%	93.8%
O=C(O)C1CSC(c2ccccc2)N1 (centres undefined)	105%	128%	98.8%	80.9%	106%	102%	99.8%	–	106%	95.6%	90.5%	96.7%	96.5%	105%	101%	93%	102%	99.6%	92.6%	91.7%
c1ccc(-c2ccc3ccccc3c2)cc1	106%	111%	84.1%	91%	103%	89.9%	102%	–	94.7%	103%	107%	107%	100%	92.7%	96.4%	95.4%	95.7%	107%	90.8%	–
Nc1ccc2ccccc2c1-c1c(N)ccc2ccccc12	25.8%	18.7%	42.4%	43%	6.23% (active)	54.1%	13.8%	–	18%	19.5%	30.7%	42.7%	44.1%	21.5%	25.5%	24.9%	36.8%	56.4%	31.2%	7.41% (active)
CCN(C(=O)Nc1ccccc1Cl)c1ccccc1	109%	93.9%	100%	109%	115%	109%	–	104%	102%	111%	94.1%	117%	103%	96.8%	101%	104%	96.5%	113%	94.6%	101%
CC(C)(C)NCCC(O)c1cc(C(F)(F)F)nc2c(C(F)(F)F)cccc12 (centres undefined)	73.6%	64.5%	102%	55.1%	73.3%	71%	–	75.1%	90.1%	84.6%	79.2%	78.2%	87.2%	54.3%	81.8%	74.7%	1.78% (active)	117%	55.3%	66.5%
Nc1c(Br)cc(O)c2c1C(=O)c1ccccc1C2=O	91.6%	66.3%	89.5%	77.5%	80.5%	60.3%	114%	–	89.1%	100%	47.7%	110%	95.2%	92%	96.7%	87.4%	34.4%	112%	84.6%	54%
CN1CCCN(C(c2ccccc2)c2ccc(Cl)cc2)CC1 (centres undefined)	107%	90%	98.8%	95.8%	86.8%	82.3%	92.2%	96.9%	–	–	85.9%	59%	117%	97.2%	94.8%	106%	89.4%	103%	–	86.6%
CCN(CC)CCN1CNC(=S)NC1	106%	102%	103%	114%	114%	102%	102%	103%	111%	–	106%	107%	–	105%	104%	105%	95.8%	114%	101%	104%
NC(=S)N/N=C/c1ccc(OC(=O)COc2ccccc2)cn1	26.1%	53.4%	52.2%	60%	72.2%	30.7%	111%	–	90.6%	15%	76.8%	59.3%	74.9%	42.3%	38.4%	13.9%	19.1%	83%	63.9%	84.1%
Cc1cccnc1NC1OC(=O)c2ccccc21 (centres undefined)	102%	101%	93.7%	115%	118%	124%	–	109%	100%	95.7%	96.7%	96.5%	101%	101%	105%	96.6%	94.9%	112%	114%	104%
